Assay results taken from ChEMBL document CHEMBL4513216, “Probing the Open Global Health Chemical Diversity Library for Multistage-Active Starting Points for Next-Generation Antimalarials” (ACS Infect Dis, 2020).
Out of some 69,000 compounds screened, about 8,600 (12%) showed an effect of 50% or more. For the sample, strong results were picked, then their nearest neighbours and some compounds at random.

system: Plasmodium berghei; experiment: Screen against P. berghei liver stage (PbLuc), transformed with Luciferase, at 10uM; type: functional, HepG2; details: tested at 10 uM

Row | Compound | INHIBITION [%]
1 | CC(C)[C@H](NS(C)(=O)=O)C(=O)NCc1cc(-c2ccccc2)n[nH]1 | 33.7
2 | Cc1nn(C)c(C)c1NC(=O)CN1CCOC(Cn2cccn2)C1 (configuration not stated) | 47.1
3 | N#Cc1cc(F)ccc1CN1CCCCC1Cn1cccn1 (configuration not stated) | 5.03
4 | OC(CNCc1ccccc1C(F)(F)F)c1ccccc1 (configuration not stated) | 1.98
5 | O=C(N1CCCC1)N1CCO[C@H]2[C@@H](OCc3cccnc3)CC[C@@H]21 | -26.5
6 | Cc1cc(C(F)(F)F)nc(CNC(=O)CCC2CCCN(C)C2)n1 (configuration not stated) | 29.4
7 | COc1ccc(CN2CCO[C@H]3[C@H](OCc4ccncc4)CC[C@@H]32)cc1 | 90.1
8 | CSCC[C@@H](CO)Nc1ccc(-c2nc(-c3ccccc3F)no2)cn1 | 76.8
9 | Cn1cc(CC(=O)N2CCCC(c3cc(C(F)(F)F)[nH]n3)C2)cn1 (configuration not stated) | 7.97
10 | Cc1ccc(C2(O)CCN(C(=O)CCn3c(C)cccc3=O)CC2)nc1 | 28.7
11 | CCCc1n[nH]c(=O)n1Cc1ccc(OC)cc1 | -32.6
12 | O=C(Cn1c(=O)n(Cc2ccco2)c2ncccc21)NC1CCCC1 | 48.6
13 | CCOC(=O)N[C@H]1C[C@@H](C(=O)NCCc2cccc(Cl)c2)N(C)C1 | 55
14 | Nc1nc(CN2CCOC(Cn3cccn3)C2)nc2ccccc12 (configuration not stated) | 1.75
15 | O=C(CCS(=O)(=O)c1ccccc1)N1CCCC(n2cccn2)C1 (configuration not stated) | 34.5
16 | CC(=O)N(C)Cc1cncc(C2CCCN2C2CCOCC2)n1 (configuration not stated) | 15.925
17 | COc1ccc(N)c(N2CCN(C(C)=O)CC2)n1 | 42.3
18 | CC(C)N(C)C[C@H]1C[C@@H]2CN(Cc3ccco3)C[C@@H]2O1 | 8.74
19 | CCc1nc(C)c(-c2nccn2CC2CC(=O)N(CC)C2)[nH]1 (configuration not stated) | 55.2
20 | Cn1cnc2c1C(COCC1CCOCC1)CN(C(=O)c1ccco1)C2 (configuration not stated) | 64.9
21 | CC(C)(C)OC(=O)N1CCN(c2cccnc2)CC1C(=O)O (configuration not stated) | 20.2
22 | O=C1CC2(CCN(C(=O)c3ccncc3)CC2)Oc2c(Cl)cc(Cl)cc21 | -29
23 | Cn1c(CN2CCOC(Cn3cncn3)C2)nc2ccccc21 (configuration not stated) | -4.93

Row | Compound | INHIBITION [%]
24 | NC(=O)c1cc2c(nc1Oc1ccc(CN3CCCC3)cc1F)CCC2 | 67
25 | CNc1ccnc(NCCC(=O)Nc2ccccc2C)n1 | 28.4
26 | c1cnc(Nc2cncc(C3CCCN3)n2)cn1 (configuration not stated) | 31.6
27 | Cc1nn(C)c(Cl)c1C1CCCN1C(=O)c1ccc2c(c1)COC2 (configuration not stated) | 7.12
28 | O=S(=O)(Cc1ccccc1)N1CCCn2cnc(CN3CCCC3)c2C1 | -17.7
29 | CN(Cc1nnc2n1CCC2)C(=O)CCc1ccc2c(c1)OCO2 | -21.8
30 | Cc1c[nH]nc1C1CCCCN1C(=O)CC1(O)CCCCC1 (configuration not stated) | 24.8
31 | Cn1nccc1CNC(=O)Cn1nc(C(F)(F)F)cc1C1CC1 | 1.11
32 | CO[C@@H]1CCN(c2ncc(F)cn2)[C@H]1Cc1cnn(C)c1 | 28.4
33 | CCN(C)C1COC2(CCN(C(=O)c3ccc4[nH]ccc4c3)CC2)C1 (configuration not stated) | -12.2
34 | Cc1nnc(SCCNc2cc(C3CC3)ncn2)s1 | 4.52
35 | CC(C)NC(=O)[C@@H]1C[C@@H]2CCN(Cc3ccoc3)C[C@H]2O1 | 53.9
36 | Cn1cc(CN2CCC(CCC(=O)Nc3ccccc3Cl)CC2)cn1 | 34
37 | CCc1ncc2c(n1)CN(C(=O)CNC(=O)c1ccccc1)C2 | 30.3
38 | N#Cc1cccc(N2CCC(CO)(CCOc3ccccc3)CC2)n1 | 17.4
39 | CCS(=O)(=O)c1ncc(CN2CCSCC2)n1CCc1ccccc1 | 58.9
40 | Cc1cccc(NC(=O)[C@@H]2CCCN2Cc2ccc(C#N)cc2F)n1 | 25.2
41 | CCS(=O)(=O)CCNC(=O)c1ccc(-c2ccc(C)cc2)cc1F | 8.47
42 | CC(C)N1CCC(CC(=O)NC(C(=O)O)c2ccc(F)cc2)CC1 (configuration not stated) | 33.9
43 | CSc1ccc(CN(C(=O)c2cc(=O)[nH]c(=O)[nH]2)C2CC2)cc1 | 59.1
44 | O=C(C1CCCOC1)N1CCCc2ccccc21 (configuration not stated) | -21
45 | CC(C)=CCN1CCN(C(=O)C2CC2)CC1 | 21.5
46 | CCN1CCCC(CNC(=O)C2(c3cccc(Cl)c3)CC2)C1 (configuration not stated) | -2.42

Row | Compound | INHIBITION [%]
47 | Cn1ccnc1CNC(=O)c1cnc(C2CCNCC2)cn1 | 33
48 | CCc1ncc2c(n1)CN(C(=O)CNC(=O)C(C)C)C2 | 10.3
49 | COc1cc2c(cc1CNCc1ccnc(-n3cccn3)c1)OC(C)C2 (configuration not stated) | 67.8
50 | Cc1nc(O)cc(CN2CC=C(c3cnn(C(C)(C)C)c3)CC2)n1 | -33.2
51 | CN(C(=O)C1CCC1)C1CCN(c2ccccc2Cl)C1=O (configuration not stated) | 1.74
52 | COc1ccc2c(c1)nc1n2[C@@H](CNCc2nccs2)COC1 | 8.52
53 | Cn1cc(CC(=O)N2CCC(Nc3cccnn3)CC2)c2ccccc21 | 66.8
54 | CC1N(c2cnn(C)c2)C(=O)COC12CCN(Cc1ccco1)CC2 (configuration not stated) | 16.6
55 | Cc1ccc(NC(=O)N2C[C@@H]3CC[C@H]2CN(Cc2cscn2)C3)cc1 | -28.6
56 | CCc1cnc(N2CCc3cc(C(=O)NC)c(N(C)C)nc3CC2)nc1 | 81
57 | CC(C)Nc1ncnc2c1CCN(C(=O)c1ccncc1F)CC2 | 53.5
58 | Cc1ccoc1C(=O)NCCOc1ncc(Cl)cc1Cl | 52
59 | Cc1ccc(C(=O)NCCNc2ncccc2C#N)c(=O)[nH]1 | -58.7
60 | CCCC(=O)N1CCCC(c2cc3cccnc3c(O)n2)C1 (configuration not stated) | 25.8
61 | O=C(c1cc2cccc(F)c2[nH]1)N1C[C@@H](O)[C@H](N2CCOCC2)C1 | -9.08
62 | COc1ccc(CN2CCc3nnc(COCCN(C)C)n3CC2)cc1 | 22.4
63 | O=c1cc(N2CCCCC2)cnn1CC(O)C(F)(F)F (configuration not stated) | -29.1
64 | O=C(NCCCn1cccn1)c1nc2ccccc2[nH]1 | 15.7
65 | CN(C)C1(CNc2nccc(C3CCCC3)n2)CCOCC1 | -15.3
66 | Cc1noc(CNC(=O)C2CSCCC(=O)N2)n1 (configuration not stated) | 61.6
67 | Cc1nonc1CC(=O)N1CCC2(CCCN(C3CCOCC3)C2=O)C1 (configuration not stated) | -41.8
68 | CN(C)C(=O)c1ccn(COc2ccccc2Cl)n1 | -28
69 | O=C(Nc1cc(F)ccc1OCC1CCCO1)NC1CC1 (configuration not stated) | -12.1

Row | Compound | INHIBITION [%]
70 | CN(Cc1cc(Br)cn1C)C(=O)c1ccsc1 | -82.2
71 | O=S(=O)(C1CC1)N1CCOCC2(CCN(c3ccccn3)C2)C1 (configuration not stated) | -26.1
72 | CC1COCCN1C(=O)COc1ccc(Oc2ccccn2)cc1 (configuration not stated) | 8.99
73 | Cc1cc(C)n(CC2CN(CC(=O)NCc3cccs3)CCO2)n1 (configuration not stated) | 18.933
74 | O=C(Cn1cccn1)N1CCC(Oc2ccc(C(F)(F)F)cn2)CC1 | 40
75 | COC(=O)N1CC2=CC(C)(C)COc3ccc(OC)c(c32)C1 | 63.1
76 | CCCN1CCN(C(=O)c2ccc(Cl)cn2)[C@H]2CS(=O)(=O)C[C@H]21 | 37.6
77 | COC(=O)C1CN(Cc2ccn(-c3ccc(F)cc3)n2)C[C@@H](C)O1 (some centres not stated) | 16
78 | c1cncc(OCC2CN(Cc3ccsc3)Cc3nccn3C2)c1 (configuration not stated) | 39.2
79 | Cn1ccc(NC(=O)CN2C[C@@H]3CC[C@H]2CN(S(C)(=O)=O)C3)n1 | 53.3
80 | Cc1occc1C(=O)N1C[C@@H]2CCCO[C@@H]2[C@H](NS(C)(=O)=O)C1 | 43
81 | COCCN(C)CC(=O)N1C[C@@H]2CC[C@H]1CN(C(=O)c1ccncc1)C2 | 8.57
82 | O=C(c1cccc(F)c1)N1CCCN(Cc2cscn2)CC1 | -75.2
83 | O=C(NCc1ccco1)[C@@H]1CCO[C@@H]2CCN(c3ncccn3)C[C@@H]21 | 36.9
84 | O=C(Cc1cccc(F)c1)NCCNCc1cccnc1 | 33.3
85 | N#CCCN(CC1CCCO1)C(=O)c1ccsc1 (configuration not stated) | 57.9
86 | Cc1ccc(C(=O)NS(=O)(=O)Cc2ccon2)c(C)c1 | 12.8
87 | CCOC(=O)CNC(=O)C1OC(c2ccccc2)=NN1C(C)=O (configuration not stated) | -19.1
88 | COCC1CN(Cc2ccccn2)Cc2nn(C)cc21 (configuration not stated) | 60.2
89 | O=C(c1ccc(F)c(F)c1)N1C[C@H]2CNC[C@H]2C1 | 5.04
90 | c1cncc(-c2ccc3c(c2)CCC32CCN(Cc3ccco3)CC2)c1 | 26.5
91 | CCC(=O)NC1CCCN(c2cncc(OCc3ccccc3)n2)C1 (configuration not stated) | 1.56
92 | Cc1ccc(N2C[C@H]3CCC[C@@H](CN4CCOCC4)[C@H]3C2)nn1 | 61.9

Row | Compound | INHIBITION [%]
93 | c1ccc2sc(N3CCOC(Cn4cccn4)C3)nc2c1 (configuration not stated) | 26.3
94 | COc1cc(CNCCc2cc(F)cc3c2OCOC3)cc(OC)c1 | 26.6
95 | CNC(=O)Cc1cc2nccc(-c3c(OC)cccc3OC)n2n1 | 45.6
96 | Cc1ncccc1C(=O)Nc1cccc(Cn2ccccc2=O)c1 | 38.5
97 | O=C(C1CC=CC1)N1C[C@@H]2CN(Cc3ccsc3)CCO[C@@H]2C1 | 53.2
98 | Cc1ccc(-c2ccnc(N3CCC4(CCO4)CC3)n2)c(C)n1 | 36.5
99 | O=C(c1cncs1)N1CCC(Cc2cnc3[nH]ccc3c2)CC1 | 64.1
100 | CCCN1CCC(c2nc3ccc(C)cn3n2)CC1 | 29.4
101 | O=C(NCC1CC1)[C@H]1C[C@@H]2CCN(CCc3ccccc3)C[C@H]2O1 | 54.4
102 | Cc1ccc(OCC(O)COC2CCOCC2)c(Cl)c1 (configuration not stated) | 71.3
103 | Cc1cc(CN2CCOC(CN(C)c3cccnn3)C2)no1 (configuration not stated) | 26.9
104 | Cc1ccc(C(=O)N2CCn3c(COCC4CC4)cnc3C2C)nc1 (configuration not stated) | 39.3
105 | O=C(c1cccs1)N1CCc2ncc(Cn3cncn3)n2CC1 | 22.9
106 | COCCCNC(=O)Cn1c(C)cc(=O)n2nc(-c3cccs3)nc12 | 49.1
107 | CN(Cc1ccco1)C[C@@H]1OC[C@H]2CN(Cc3nccs3)CC[C@H]21 | -46.8
108 | Cc1oc(C(=O)Nc2cccc(Cl)c2C)cc1S(N)(=O)=O | -74.6
109 | CC(=O)c1cc2ncc(C(=O)NC3CCCCC3)cc2[nH]1 | -25.1
110 | O=C1CCC(=O)N1c1nn(Cc2cccc(F)c2)cc1Cl | 14.5
111 | CSc1ccc(C(CNC(=O)C2CC2)N2CCc3sccc3C2)cc1 (configuration not stated) | 19.7
112 | O=C(N1CCOCC1)[C@@]12CCO[C@@H]1CCN(CCN1CCCCC1)C2 | -22.9
